Source: PubChem BioAssay (NCI)
About 79,000 compounds went through this panel and 15% of them were active in at least one assay; those are over-represented in the sample as a whole. Cut-off read from the data, not from the text of the source: active = growth inhibition above about 70%; inactive = the rest.

Key:
[1] = NCI Yeast Anticancer Drug Screen. Data for the rad50 strain (AID 155);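 note: 0% = growth of vehicle-only cultures of the same strain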; conditions: S. cerevisiae rad50 strain growth inhibition; at 50.0 µM; stronger effect = higher value
How it was run: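 Yeast carrying a defined DNA repair defect were exposed to test compounds, and growth was compared with vehicle-treated controls to give percent inhibition.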

[2] = NCI Yeast Anticancer Drug Screen. Data for the mec2-1 strain (AID 157); conditions: S. cerevisiae mec2-1 strain, at 50.0 µM, stronger effect = higher value
How it was run: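 Strain: mec2-1 (DNA repair/cell cycle alteration). Compound exposure, then growth measured; inhibition expressed relative to vehicle.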

[3] = NCI Yeast Anticancer Drug Screen. Data for the sgs1 mgt1 strain (AID 161);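 note: 0% = growth of cultures given vehicle only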; conditions: S. cerevisiae sgs1 mgt1 strain, at 50.0 µM, stronger effect = higher value
How it was run: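 Inhibition of yeast growth, normalised to vehicle-treated controls, is reported for a strain bearing genetic alterations in DNA damage repair.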

[4] = NCI Yeast Anticancer Drug Screen. Data for the cln2 rad14 strain (AID 165);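 note: 0% = growth equal to vehicle treated cultures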; conditions: S. cerevisiae cln2 rad14 strain, at 50.0 µM, stronger effect = higher value
How it was run: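 Compounds are applied to the cln2 rad14 yeast strain, and growth is then compared with that of vehicle-treated cultures to give inhibition.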

[5] = NCI Yeast Anticancer Drug Screen. Data for the bub3 strain (AID 167); conditions: S. cerevisiae bub3 mutant strain, at 50.0 µM, stronger effect = higher value
How it was run: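 Compounds were applied to a genetically altered yeast strain carrying a cell-cycle control defect. Growth inhibition was scored against vehicle-treated controls.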

[6] = NCI Yeast Anticancer Drug Screen. Data for the mlh1 rad18 strain (AID 175); conditions: S. cerevisiae mlh1 rad18 strain growth inhibition; at 50.0 µM; stronger effect = higher value
How it was run: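 Read-out is yeast growth inhibition, calculated against vehicle-only controls. The compound was applied to a strain engineered with DNA damage repair alterations.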

Measured: growth inhibition

Cc1nc2ccccc2s1
inactive: [1] 25.1% | [2] 48.2% | [3] 7.9% | [4] 29% | [5] -1.35% | [6] 4.05%

CC(=O)OCCOCCCl
inactive: [1] -12.8% | [2] 20.2% | [3] 1.5% | [4] -13.3% | [5] 19.2% | [6] 12.1%

c1ccc(C2Nc3ccccc3NC2c2ccccc2)cc1 (stereo not drawn)
inactive: [1] 29.5% | [2] 5.75% | [3] 24.4% | [4] 20.9% | [5] 60.6% | [6] 56.8%

O=c1cc(-c2cccc3ccccc23)[nH]c2ncccc12
inactive: [1] -13.3% | [2] -10.7% | [3] -21.9% | [4] 13.9% | [5] -9.3% | [6] -29.5%

CCOC(=O)C1(C(=O)OCC)C(C#N)(C#N)C1(C#N)C#N
inactive: [1] -0.8% | [2] 1.75% | [3] -7.2% | [4] -7.3% | [5] -1.65% | [6] -11.3%

COc1nc(C(=O)O)c(Cl)c(OC)c1Cl
inactive: [1] -34.6% | [2] -21.8% | [3] -40.5% | [4] -4.95% | [5] -39.6% | [6] -35%

Cc1ccc(S(=O)(=O)C2c3nc4ccccc4cc3-c3nc4ccccc4nc32)cc1 (stereo not drawn)
inactive: [1] -10.8% | [2] -13.2% | [3] -17.8% | [4] -81.8% | [5] 7.95% | [6] -14.9%

COC(=O)C1=C(C(=O)OC)SC(=C2c3ccsc3-c3sccc32)S1
inactive: [1] -31.3% | [2] -6.2% | [3] -7.45% | [4] 19% | [5] 1.3% | [6] -4.5%

CCc1c([N+](=O)[O-])c2cc([N+](=O)[O-])ccc2n1C
inactive: [1] 3.35% | [2] 8.85% | [3] -7.65% | [4] -1.65% | [5] 2.8% | [6] 8.75%

COc1ccc(/C(C)=N/NC(=O)CC(=O)N(C(=O)c2ccccc2)c2ccc(C)cc2)cc1
inactive: [1] -8.45% | [2] -36% | [3] -6.5% | [4] 8.15% | [5] -27.2% | [6] -17.9%

CCOC(=O)CC(C(=O)OCC)C(=O)OCC
inactive: [1] -7.4% | [2] -11.4% | [3] -8.1% | [4] -6.35% | [5] 5.45% | [6] -4.1%

CCOC(=O)NC(OCCN(C)C)(C(F)(F)F)C(F)(F)F
inactive: [1] -32.4% | [2] 25.9% | [3] -53.5% | [4] 3.3% | [5] -4.15% | [6] 31.1%

CC(C)c1ccc(C(O)C2CC2)cc1 (stereo not drawn)
inactive: [1] -14.3% | [2] -40.8% | [3] -15.2% | [4] 3.05% | [5] -19.6% | [6] -11.6%

CCOC(=O)c1c(C)[nH]c(=S)c(C#N)c1-c1ccc(Cl)cc1
inactive: [1] 13% | [2] 12.1% | [3] 34.4% | [4] 4.55% | [5] 28.6% | [6] -1.55%

NC(N)=Nc1cccc2ccccc12
inactive: [1] -1.45% | [2] 0.85% | [3] -5.65% | [4] -12.8% | [5] -0.45% | [6] -5.15%

O=C1CCC2=C3C4CCCC5OC6CC(=O)CCC6=C(C6CCCC(OC2C1)C36)C54 (stereo not drawn)
inactive: [1] 5.5% | [2] -2.15% | [3] 6.55% | [4] 11.2% | [5] 25.6% | [6] 17.4%

CC(C)(C)c1cc(-c2cc(C(C)(C)C)n(-c3ccccc3)n2)nn1-c1ccccc1
inactive: [1] -22.6% | [2] -26.9% | [3] -17.3% | [4] 16% | [5] -31.4% | [6] -27.2%

CCOC(=O)C(C)(C(=O)OCC)c1c[n+]([O-])c2ccccc2c1[N+](=O)[O-]
inactive: [1] 13.8% | [2] -5.15% | [3] 19.3% | [4] -22.4% | [5] -4.55% | [6] 12.9%

CC(=O)c1ccc(C)c([N+](=O)[O-])c1
inactive: [1] -13.2% | [2] -5.65% | [3] -11.6% | [4] -48.1% | [5] -7.15% | [6] -0.6%

NCCCc1ccc2oc3ccccc3c2c1
inactive: [1] 23.8% | [2] -14.2% | [3] 13.9% | [4] 15.5% | [5] -22.3% | [6] 24.4%

FC(F)(c1nn[nH]n1)C(F)(F)C(F)(F)c1nn[nH]n1
inactive: [1] -6.8% | [2] -2.6% | [3] -10.8% | [4] -36.2% | [5] -1.05% | [6] -2.95%

O=C(O)C1CSC2(CCCC2)N1 (stereo not drawn)
inactive: [1] 16.6% | [2] 4.15% | [3] 12.1% | [4] 4.35% | [5] 5.7% | [6] -1.6%

Nc1ccc(O)cc1
inactive: [1] 15.2% | [2] 7.5% | [3] 39% | [4] 9.35% | [5] 3.45% | [6] 14.9%

COc1ccc(C2c3cc4c(cc3OC3(O)CCCC(=O)C23)OCO4)cc1 (stereo not drawn)
inactive: [1] -13.2% | [2] 15.3% | [3] 4.55% | [4] -39.3% | [5] 20.6% | [6] -7.4%

COc1cc(C=C(C#N)C#N)ccc1OC(=O)c1cc(OC)c(OC)c(OC)c1
inactive: [1] -1.5% | [2] -5.6% | [3] 15.8% | [4] 2.2% | [5] 4.45% | [6] -6.25%

Cc1ccc2cccc(C)c2n1
inactive: [1] -14.9% | [2] -26.6% | [3] -45.3% | [4] -6.7% | [5] -29.6% | [6] -23.5%

CCC(=O)OCCCCC1CCCO1 (stereo not drawn)
inactive: [1] 9.35% | [2] 5.4% | [3] 2.25% | [4] 2.75% | [5] 12.3% | [6] 4.4%

O=c1[nH]c(-c2ccncc2)nnc1-c1ccc(Cl)cc1
inactive: [1] -4.4% | [2] -8.1% | [3] -11.5% | [4] -26.9% | [5] 2.15% | [6] -14.1%

CCN(CC)c1cccc2c1C1(O)CCC3(CC21)OCCCCO3 (stereo not drawn)
inactive: [1] -33% | [2] -21.6% | [3] -57.3% | [4] -1.65% | [5] -45% | [6] -28.9%

COc1cc(OC)cc(C2OC(N)=C(O)C2=O)c1 (stereo not drawn)
inactive: [1] 9.65% | [2] 4.25% | [3] 13% | [4] 14.9% | [5] 2.35% | [6] 19.3%

CC(C)c1ccccc1OC(=O)NC1CCCCC1
inactive: [1] 1.9% | [2] 20.7% | [3] 7.25% | [4] 0.15% | [5] 14.7% | [6] 3.95%

O=C(Nc1ccc(S(=O)(=O)N2CCCCC2)cc1)OC(c1ccccc1)c1ccccc1
inactive: [1] 38.3% | [2] -6.6% | [3] 27.4% | [4] 15.9% | [5] -11.7% | [6] 6.05%

COc1ccc2c(c1)C1=C(CC2)C(=O)OC1=O
inactive: [1] -0.9% | [2] 11.7% | [3] 28.5% | [4] 2.8% | [5] 5.05% | [6] -4.85%

C=CCOCC(CCl)OC(=O)C(C)C (stereo not drawn)
inactive: [1] -4.95% | [2] -11.8% | [3] -13.3% | [4] -9.9% | [5] 0.7% | [6] -20.2%

CC(=O)Nc1c(C)n(C)n(-c2ccccc2)c1=O
inactive: [1] -2.45% | [2] -12.7% | [3] 23.4% | [4] 31.1% | [5] 17.6% | [6] 13.6%

CCCCCSC
inactive: [1] 21% | [2] -12.1% | [3] 11.2% | [4] 10.1% | [5] 7.9% | [6] 28.6%

Cc1c(C)n(C)c(=S)n(C)c1=S
inactive: [1] 4.95% | [2] 4.15% | [3] 5.8% | [4] 31.6% | [5] 1.85% | [6] 8.65%

CCCCOC(=O)/C(=C\c1cccc(OC)c1)NC(=O)c1ccccc1
inactive: [1] 15.8% | [2] 14.9% | [3] 28.5% | [4] 11.2% | [5] 58.2% | [6] 34.6%
